Measurements reported in the supplement of paper PMC11001985.
Values without a mark were called inactive.

compound: C#CCNC(=O)CCSSCCC(=O)NCCc1ccc(C=O)c(C=O)c1; assay: lysine labeling ratio R10:1 (500 µM / 50 µM probe), SILAC-ABPP in living cells; higher = lower intrinsic lysine reactivity toward the probe, active = 2 or less; conditions: HeLa; probe concentrations 500 vs 50 µM
Method in brief: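 An alkyne-tagged lysine probe with a disulfide linker labelled living HeLa cells in PBS at room temperature at either 50 µM or 500 µM, using SILAC light and heavy cells in forward and reverse label swaps. Lysates were mixed, clicked to biotin-azide, trypsin-digested, enriched on neutravidin, DTT-released, alkylated and measured by LC-MS/MS on a TIMS-TOF Pro. Each lysine's R is the filtered median high-probe/low-probe MS1 peptide ratio, combined as the median over forward and reverse replicates, with 20 as the upper limit.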

UniProt Q9UHN6, sequence (Q9UHN6 whole entry): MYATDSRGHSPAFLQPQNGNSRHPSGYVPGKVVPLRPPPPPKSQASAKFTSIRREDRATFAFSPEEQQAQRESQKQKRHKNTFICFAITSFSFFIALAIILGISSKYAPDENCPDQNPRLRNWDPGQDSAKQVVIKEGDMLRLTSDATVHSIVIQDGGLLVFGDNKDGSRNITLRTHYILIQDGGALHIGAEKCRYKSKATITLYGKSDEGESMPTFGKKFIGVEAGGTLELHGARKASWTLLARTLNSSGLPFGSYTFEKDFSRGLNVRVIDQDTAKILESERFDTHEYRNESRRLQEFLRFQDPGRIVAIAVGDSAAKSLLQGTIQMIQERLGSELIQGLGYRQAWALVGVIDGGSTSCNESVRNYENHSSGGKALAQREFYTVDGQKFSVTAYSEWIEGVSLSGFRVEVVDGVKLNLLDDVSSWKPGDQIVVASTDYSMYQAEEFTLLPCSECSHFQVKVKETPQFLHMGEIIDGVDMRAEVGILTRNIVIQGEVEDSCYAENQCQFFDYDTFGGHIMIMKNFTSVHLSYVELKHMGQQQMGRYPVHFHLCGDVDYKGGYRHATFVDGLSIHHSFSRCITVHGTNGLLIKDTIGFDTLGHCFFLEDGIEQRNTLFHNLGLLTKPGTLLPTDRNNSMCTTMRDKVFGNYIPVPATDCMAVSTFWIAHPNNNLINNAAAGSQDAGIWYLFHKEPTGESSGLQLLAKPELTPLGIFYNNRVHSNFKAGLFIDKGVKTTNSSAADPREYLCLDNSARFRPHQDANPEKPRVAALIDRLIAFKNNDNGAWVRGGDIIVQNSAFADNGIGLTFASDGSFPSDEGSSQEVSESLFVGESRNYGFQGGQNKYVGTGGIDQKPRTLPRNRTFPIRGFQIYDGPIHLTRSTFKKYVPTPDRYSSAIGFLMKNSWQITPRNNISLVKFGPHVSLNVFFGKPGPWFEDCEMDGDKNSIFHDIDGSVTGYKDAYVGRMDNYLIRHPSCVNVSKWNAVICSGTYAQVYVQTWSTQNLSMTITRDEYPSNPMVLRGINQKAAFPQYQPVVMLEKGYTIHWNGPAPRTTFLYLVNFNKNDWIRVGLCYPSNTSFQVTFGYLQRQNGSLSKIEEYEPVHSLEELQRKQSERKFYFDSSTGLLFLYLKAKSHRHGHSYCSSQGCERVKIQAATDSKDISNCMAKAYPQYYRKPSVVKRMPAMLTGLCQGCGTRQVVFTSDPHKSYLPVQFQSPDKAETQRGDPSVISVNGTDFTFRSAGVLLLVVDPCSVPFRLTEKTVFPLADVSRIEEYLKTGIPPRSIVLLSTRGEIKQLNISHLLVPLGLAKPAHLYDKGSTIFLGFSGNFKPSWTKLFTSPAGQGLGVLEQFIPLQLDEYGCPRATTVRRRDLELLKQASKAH
UniProt Q14574, sequence (Q14574 whole entry): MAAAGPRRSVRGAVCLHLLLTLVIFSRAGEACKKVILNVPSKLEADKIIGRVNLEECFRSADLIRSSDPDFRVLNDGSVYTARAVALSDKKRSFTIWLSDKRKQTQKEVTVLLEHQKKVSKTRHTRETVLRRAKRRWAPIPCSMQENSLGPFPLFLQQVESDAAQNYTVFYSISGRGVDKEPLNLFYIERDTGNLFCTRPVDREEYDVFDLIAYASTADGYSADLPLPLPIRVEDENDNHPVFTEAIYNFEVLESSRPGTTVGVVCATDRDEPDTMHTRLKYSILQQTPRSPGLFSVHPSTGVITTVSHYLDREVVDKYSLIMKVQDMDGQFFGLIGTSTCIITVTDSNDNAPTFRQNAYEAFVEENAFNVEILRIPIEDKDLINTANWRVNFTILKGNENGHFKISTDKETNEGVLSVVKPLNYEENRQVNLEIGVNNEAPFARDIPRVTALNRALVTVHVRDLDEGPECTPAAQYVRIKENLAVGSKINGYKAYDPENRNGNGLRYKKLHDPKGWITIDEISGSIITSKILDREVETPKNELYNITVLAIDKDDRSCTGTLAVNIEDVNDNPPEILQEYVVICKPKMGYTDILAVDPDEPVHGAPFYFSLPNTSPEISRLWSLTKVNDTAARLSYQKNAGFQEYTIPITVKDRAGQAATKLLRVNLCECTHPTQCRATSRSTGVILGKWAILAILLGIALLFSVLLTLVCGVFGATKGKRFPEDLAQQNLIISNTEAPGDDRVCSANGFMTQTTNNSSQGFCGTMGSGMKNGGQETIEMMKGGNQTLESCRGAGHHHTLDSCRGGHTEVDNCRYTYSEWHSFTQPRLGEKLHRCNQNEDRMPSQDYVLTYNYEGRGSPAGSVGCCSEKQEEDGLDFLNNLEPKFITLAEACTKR
UniProt P08174, sequence (P08174 whole entry): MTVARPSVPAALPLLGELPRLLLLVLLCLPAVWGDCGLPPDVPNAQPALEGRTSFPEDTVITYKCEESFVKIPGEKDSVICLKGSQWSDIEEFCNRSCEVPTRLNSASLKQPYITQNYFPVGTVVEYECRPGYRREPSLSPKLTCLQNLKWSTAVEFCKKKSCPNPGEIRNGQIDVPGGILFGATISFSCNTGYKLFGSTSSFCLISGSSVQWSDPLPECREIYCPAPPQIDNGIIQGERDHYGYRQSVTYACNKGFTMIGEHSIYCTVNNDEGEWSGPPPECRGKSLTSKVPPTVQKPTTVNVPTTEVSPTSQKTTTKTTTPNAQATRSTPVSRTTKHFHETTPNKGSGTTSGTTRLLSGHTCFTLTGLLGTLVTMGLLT
UniProt Q8TCT9, sequence (Q8TCT9 whole entry): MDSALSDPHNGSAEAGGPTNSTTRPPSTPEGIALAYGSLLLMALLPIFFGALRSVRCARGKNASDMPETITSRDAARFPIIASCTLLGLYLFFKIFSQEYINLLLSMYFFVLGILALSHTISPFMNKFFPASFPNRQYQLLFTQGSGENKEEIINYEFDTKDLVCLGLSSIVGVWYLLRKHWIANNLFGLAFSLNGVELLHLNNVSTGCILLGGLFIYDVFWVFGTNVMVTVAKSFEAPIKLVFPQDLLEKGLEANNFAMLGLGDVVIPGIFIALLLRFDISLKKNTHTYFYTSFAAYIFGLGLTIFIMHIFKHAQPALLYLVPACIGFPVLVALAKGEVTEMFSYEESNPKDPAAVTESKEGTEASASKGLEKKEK
UniProt P31947, sequence (P31947 whole entry): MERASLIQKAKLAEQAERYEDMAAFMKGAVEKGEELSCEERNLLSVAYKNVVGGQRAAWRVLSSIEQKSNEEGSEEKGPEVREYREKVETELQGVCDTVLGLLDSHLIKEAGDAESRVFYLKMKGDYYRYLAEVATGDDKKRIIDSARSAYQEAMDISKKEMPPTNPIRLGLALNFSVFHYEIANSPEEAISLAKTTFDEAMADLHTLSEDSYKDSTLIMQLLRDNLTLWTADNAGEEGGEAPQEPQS
UniProt P36941, sequence (P36941 whole entry): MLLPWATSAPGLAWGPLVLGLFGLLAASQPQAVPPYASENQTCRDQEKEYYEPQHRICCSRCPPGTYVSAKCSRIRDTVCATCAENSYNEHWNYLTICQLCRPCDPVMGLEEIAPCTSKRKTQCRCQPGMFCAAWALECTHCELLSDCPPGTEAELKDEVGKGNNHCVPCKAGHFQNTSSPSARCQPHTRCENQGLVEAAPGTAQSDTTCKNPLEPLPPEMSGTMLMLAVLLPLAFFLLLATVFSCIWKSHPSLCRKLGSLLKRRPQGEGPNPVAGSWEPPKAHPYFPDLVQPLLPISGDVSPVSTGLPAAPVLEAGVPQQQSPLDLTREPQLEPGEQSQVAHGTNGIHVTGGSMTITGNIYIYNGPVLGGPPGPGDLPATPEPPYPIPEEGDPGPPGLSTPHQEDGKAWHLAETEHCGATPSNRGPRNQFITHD
UniProt P04406, sequence (P04406 whole entry, looked up): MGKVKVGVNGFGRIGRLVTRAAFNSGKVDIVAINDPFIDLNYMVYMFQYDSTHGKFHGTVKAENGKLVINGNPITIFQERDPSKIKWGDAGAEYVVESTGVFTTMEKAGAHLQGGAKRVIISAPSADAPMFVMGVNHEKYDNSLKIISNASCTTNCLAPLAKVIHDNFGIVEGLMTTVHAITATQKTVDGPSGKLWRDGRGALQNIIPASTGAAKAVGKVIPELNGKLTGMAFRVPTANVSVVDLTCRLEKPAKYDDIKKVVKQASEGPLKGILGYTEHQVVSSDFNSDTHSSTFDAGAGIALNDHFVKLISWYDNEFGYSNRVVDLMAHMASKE
UniProt O43707, sequence (O43707 whole entry): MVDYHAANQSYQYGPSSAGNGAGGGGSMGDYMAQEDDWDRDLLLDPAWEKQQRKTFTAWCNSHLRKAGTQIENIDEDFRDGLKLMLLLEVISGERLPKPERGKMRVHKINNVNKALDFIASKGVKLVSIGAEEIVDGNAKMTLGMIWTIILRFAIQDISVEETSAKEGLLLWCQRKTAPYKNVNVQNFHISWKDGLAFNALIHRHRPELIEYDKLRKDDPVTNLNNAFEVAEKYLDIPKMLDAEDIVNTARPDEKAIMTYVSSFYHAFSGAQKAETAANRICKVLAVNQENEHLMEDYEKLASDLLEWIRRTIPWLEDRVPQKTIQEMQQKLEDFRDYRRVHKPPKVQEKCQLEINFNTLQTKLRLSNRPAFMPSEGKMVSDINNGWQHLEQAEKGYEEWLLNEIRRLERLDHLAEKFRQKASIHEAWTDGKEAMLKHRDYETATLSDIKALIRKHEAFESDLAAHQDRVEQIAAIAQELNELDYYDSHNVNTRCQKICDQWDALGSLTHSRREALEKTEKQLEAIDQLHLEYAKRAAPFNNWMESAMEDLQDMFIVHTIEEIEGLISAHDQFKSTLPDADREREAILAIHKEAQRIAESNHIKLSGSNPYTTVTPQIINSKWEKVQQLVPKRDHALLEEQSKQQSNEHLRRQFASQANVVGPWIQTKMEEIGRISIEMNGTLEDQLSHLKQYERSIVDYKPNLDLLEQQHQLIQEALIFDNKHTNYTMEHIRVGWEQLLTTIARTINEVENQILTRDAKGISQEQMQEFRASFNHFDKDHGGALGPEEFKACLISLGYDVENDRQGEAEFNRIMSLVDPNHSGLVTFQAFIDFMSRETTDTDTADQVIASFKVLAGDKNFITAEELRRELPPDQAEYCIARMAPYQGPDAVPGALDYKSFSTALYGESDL

Target	lysine labeling ratio R10:1
MYH9 (lysine site: K1835) (UniProt P35579)	1.11 (active)
UniProt Q9UHN6 (lysine site: K278)	3.15
P4HB (lysine site: K328) (UniProt P07237)	1.54 (active)
IGF2R (lysine site: K1576) (UniProt P11717)	0.605 (active)
UniProt P26012 (lysine site: K515)	1.07 (active)
CD55 (lysine site: K161) (UniProt P08174)	0.828 (active)
DDX3X (lysine site: K264) (UniProt O00571)	1.78 (active)
GAPDH (lysine site: K227) (UniProt P04406)	1.76 (active)
THBS1 (lysine site: K201) (UniProt P07996)	3.89
LTBR (lysine site: K48) (UniProt P36941)	4.97
CPM (lysine site: K338) (UniProt P14384)	4.51
HSPA8 (lysine site: K531) (UniProt P11142)	3.46
CCT4 (lysine site: K21) (UniProt P50991)	3.58
UniProt Q14574 (lysine site: K381)	1.61 (active)
FRAS1 (lysine site: K263) (UniProt Q86XX4)	1.46 (active)
ACTN4 (lysine site: K437) (UniProt O43707)	2.2
HM13 (lysine site: K61) (UniProt Q8TCT9)	1.69 (active)
SFN (lysine site: K77) (UniProt P31947)	3.35
UniProt P25705 (lysine site: K434)	1.73 (active)
FZD1 (lysine site: K384) (UniProt Q9UP38)	0.938 (active)
CTNNA1 (lysine site: K199) (UniProt P35221)	1.43 (active)
UniProt Q9UHN6 (lysine site: K846)	1.51 (active)
UniProt P55285 (lysine site: K365)	0.61 (active)
